Laboratory results as given in PubChem BioAssay (EPA / NIEHS).
Values joined by “and” are separate entries in the source; they are usually repeats but may differ in a detail not shown here. Equal entries are not always repeated. Where a structure was tested more than once in an assay, its records may differ in their call. Active and inactive are the calls of the source. How the source made its calls: active means hit-call score of the fitted dose curve at least 0.9, where 1 is the maximum; inactive means score below 0.9.

Assay: ATG_TCF_b_cat_CIS: Attagene CIS-FACTORIAL HepG2 Assay for human T-Cell-Factor with beta-catenin (TCF/b-cat) (AID 2282965)
Details: HepG2 TCF/beta-catenin cis-reporter transcription, actives raise or lower the signal
Experimental: ATG_CIS is a cell-based, multiplexed-readout assay that uses HepG2, a human liver cell line, with measurements taken at 24 hours after chemical dosing in a 24-well plate.ATG_TCF_b_cat_CIS is one of 52 assay component(s) measured or calculated from the ATG_CIS assay. It is designed to make measurements of mRNA induction, a form of inducible reporter, as detected with fluorescence intensity signals by Reverse transcription polymerase chain reaction (RT-PCR) and Capillary electrophoresis technology.Data from the assay component ATG_TCF_b_cat_CIS was analyzed into 1 assay endpoint. This assay endpoint, ATG_TCF_b_cat_CIS, was analyzed with bidirectional fitting relative to DMSO as the negative control and baseline of activity. Using a type of inducible reporter, measures of mRNA for gain or loss-of-signal activity can be used to understand the reporter gene at the transcription factor-level as they relate to the gene TCF7 and TCF7L2 and LEF1 and TCF7L1. Furthermore, this assay endpoint can be referred to as a primary readout, because this assay has produced multiple assay endpoints where this one serves a reporter gene function. To generalize the intended target to other relatable targets, this assay endpoint is annotated to the dna binding intended target family, where the subfamily is HMG box protein.
Human liver HepG2 cells are transiently transfected with multiple reporter transcription units (MRTUs) in 6-well plates using FuGene 6 reagent (Roche; 3 ml FuGene/1 mg DNA). The MRTU constructs are regulated by a cis-regulating element (promoter). […] A major difference between the CIS and TRANS system is that in CIS activities of endogenous TFs are measured, whereas the TRANS assay evaluates changes in activities of exogenous, chimeric NR-Gal4 proteins. […] At the end of 24 hour incubation, total RNA was isolated using TriZol reagent (Invitrogen). The isolated RNA is then reverse-transcribed using oligo(dT) primer and Mo-MLV reverse transcriptase (Invitrogen) with DNAse I (Ambion) treatment for 30 min. The one-tenth of the produced cDNA was amplified by PCR using Taq DNA polymerase (Invitrogen) and two reporter sequence-specific primers. The PCR products were fluorescently labeled by primer extension with 6-arboxyfluorescein (6-FAM) 5'-labeled reporter sequence-specific primer (2 min at 95 C, 20 s at 68 C and 10 min at 72 C) and these products were digested with 5U of HpaI (New England Biolabs) for 2h at 37 C. The fragments were purified using Qiaquick PCR columns (Qiagen), analyzed on an ABI 3130xL genetic analyzer (Applied Biosystems) with peak positions identified by using a set of X-rhodamine (ROX)-labeled MapMarker1000 molecular weight standards (BioVentures). The raw capillary electrophoresis data was processed using Attagraph software (Attagene).

SMILES | outcome | AC50
CCCCCCCCCC(=O)O | inactive | 
CCCCCCCCOC(=O)c1cc(O)c(O)c(O)c1 | inactive | 
Cc1cc2c(cc1C(F)(F)F)N(C(=O)Nc1ccc(Oc3cccnc3C)nc1)CC2 | inactive | 
CCCCCCCCCCCCO | inactive | 
O=C(Nc1ccc(Cl)cc1)Nc1ccc(Cl)c(Cl)c1 | inactive | 
COc1ccc2cc(S(=O)(=O)N[C@H](CC(=O)N[C@H](Cc3ccc(CN4[C@H](C)CCC[C@@H]4C)cc3)C(=O)N(C)C(C)C)c3ccc4c(c3)OCO4)ccc2c1 |  | 11.2 µM (active)
NCc1cccc(C2CCN(C(=O)c3ccc(C#Cc4ccccc4F)o3)CC2)c1 |  | 17 µM (active)
Cc1cccc2ccccc12 | inactive | 
CCCCCCCCN(C)CCCCCCCC | inactive | 
CCN(Cc1cccnc1)C(=O)c1cccc(Cl)c1[C@]1(C)C(=O)N(Cc2ccc(OC)cc2OC)c2ccc(Cl)cc21 |  | 5.44 µM (active)
CCCCCc1ccc(N)cc1 | inactive | 8.92 µM (active) and 6.2 µM (active) and 19.5 µM (active)
CN(C)C(=O)C1(N2CCCCC2)CCN(CC[C@@]2(c3ccc(Cl)c(Cl)c3)CN(C(=O)c3ccccc3)CCO2)CC1 |  | 0.98 µM (active)
CCCCCCCCCCCC[N+](C)(C)C | inactive | 
CCOC(=O)O[C@H](C)OC(=O)c1ccc2c(c1)cc(C(=O)NC1CCN(C(C)C)CC1)n2Cc1cc(-c2ccc(Cl)s2)on1 | inactive | 
O=c1[nH]sc2ccccc12 |  | 44.4 µM (active)
c1ccc(C[n+]2cccc3ccccc32)cc1 | inactive | 
CC(=O)N1CCN(c2ccc(OC[C@H]3CO[C@](Cn4ccnc4)(c4ccc(Cl)cc4Cl)O3)cc2)CC1 |  | 5.19 µM (active)
CCCC(=O)OCCC(C)C | inactive | 
CC(O)CC(C)(C)O (stereo not given) | inactive | 

SMILES | outcome | AC50
CN1C(=O)CC[C@H]1c1cccnc1 | inactive | 
Cc1cc(F)ccc1-c1cc(N2CC[C@@H](O)[C@H]2CO)ncc1N(C)C(=O)C(C)(C)c1cc(C(F)(F)F)cc(C(F)(F)F)c1 | inactive | 
CCCCOC(=O)c1ccc(O)cc1 | inactive | 100 µM (active)
OCCO | inactive | 
Cc1ccc2oc(CN(Cc3ccccc3)C(=O)Nc3c(F)cc(F)cc3F)c(-c3ccc(Cl)cc3)c2c1 | inactive | 
O=C=NCCCCCCN=C=O | inactive | 
O=C1O[C@H]([C@@H](O)CO)C(O)=C1O | inactive | 
O=C(O)c1ccccc1-n1cc(C(=O)O)c(=O)c2cc(Nc3c(F)cc(F)cc3Cl)c(Cl)cc21 | inactive | 
c1ccc2ccccc2c1 | inactive | 
C[C@]12CC[C@@H]3c4ccc(O)cc4CC[C@H]3[C@@H]1CC[C@H]2O | inactive | 27.3 µM (active)
COCC(C)OCC(C)OCC(C)O (stereo not given) | inactive | 
CN1C(=O)N(c2ccccc2Br)Cc2cnc(Nc3ccc4c(c3)OCC(CO)O4)nc21 (stereo not given) |  | 0.116 µM (active)
CC[C@@H]1C[C@H](N(Cc2cc(C(F)(F)F)cc(C(F)(F)F)c2)C(C)=O)c2cc(C(F)(F)F)ccc2N1C(=O)OC(C)C | inactive | 
CC(C)(O)c1ccc(CNC(=O)c2cccnc2Oc2ccc3nonc3c2)cc1 | inactive | 
O=C1c2ccccc2C(=O)N1CCc1noc(-c2ccc(CN3CCCCCC3)s2)n1 | inactive | 
O=c1c(-c2ccc(O)cc2)coc2cc(O)cc(O)c12 | inactive | 
Oc1ccccc1 | inactive | 
c1ccc2n[nH]nc2c1 | inactive | 
